ALDH1A1 block = blocks purified human ALDH1A1 activity. P00352. Purified ALDH1A1, NADH fluorescence, propionaldehyde substrate. Potency, µM (series often up to 75.3 µM), without a hit: at the top dose activity, negative = inhibition, actives largely listed as inhibitors. 7.3% of 220,000 active. AID 1030;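 also: plate controls were no enzyme wells and a reference inhibitor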
Target sequence (P00352 whole entry, looked up): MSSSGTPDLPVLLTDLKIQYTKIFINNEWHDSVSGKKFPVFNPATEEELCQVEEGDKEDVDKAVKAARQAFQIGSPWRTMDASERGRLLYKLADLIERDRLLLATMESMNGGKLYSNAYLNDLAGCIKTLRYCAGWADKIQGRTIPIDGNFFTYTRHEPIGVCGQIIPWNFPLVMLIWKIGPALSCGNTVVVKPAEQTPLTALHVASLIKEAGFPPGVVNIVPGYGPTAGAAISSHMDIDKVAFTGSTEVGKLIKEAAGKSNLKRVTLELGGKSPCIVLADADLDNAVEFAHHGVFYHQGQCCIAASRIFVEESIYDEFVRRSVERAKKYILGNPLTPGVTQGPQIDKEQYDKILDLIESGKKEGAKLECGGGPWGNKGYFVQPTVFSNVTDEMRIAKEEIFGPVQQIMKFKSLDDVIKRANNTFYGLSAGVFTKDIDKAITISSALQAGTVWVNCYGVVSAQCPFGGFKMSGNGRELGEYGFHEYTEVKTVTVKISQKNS
KinaseGlo FLuc = blocks Kinase-Glo luciferase, a counter-screen artifact | Q27757 | Kinase-Glo luciferase, ATP luminescence, 8 min | Potency, µM (titrated, usually from 38.3 µM), for the others: at the highest dose activity change, negative = inhibition, most hits filed as inhibitors | 0.28% of 200,000 active | AID 1379; active = well fitted curve in the direction sought with a large enough effect; inconclusive = small, poorly fitted or top-dose-only effect, or another doubt; inactive = no such curve, though single readings can be large; an effect the other way counts as inactive or inconclusive; also: nearly all actives have a fitted effect of over 60% in size
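Compound is pinned into ATP-containing buffer (10 uM ATP, imidazole pH 7.2, 7 mM MgCl2). Kinase-Glo luciferase reagent is then added. Light output is recorded following an 8-min room-temperature incubation.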
IMPase Li inh = IMPase inhibition in cells with lithium potentiation; CHO-M1 cells, IP1 TR-FRET (IP-One), carbachol + lithium; 0.35% of 210,000 active; Potency, µM (top dose mostly 59.4 µM), inactives show at the highest dose activity, negative = IMPase inhibition, hits mostly inhibitors; AID 1457; active = well fitted curve in the direction sought with a large enough effect; inconclusive = small, poorly fitted or top-dose-only effect, or another doubt; inactive = no such curve, though single readings can be large; an effect the other way counts as inactive or inconclusive;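 also: IP1 builds up when IMPase is blocked and the TR-FRET signal falls; plate controls were basal vehicle for no effect and high inhibitor control for full effect; nearly all actives have a fitted effect of over 50% in size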
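CHO cells stably expressing M1 receptor (2000/well) were cultured 16–30 h, then exposed to compounds with a small lithium addition for 30 min at 37C. IP1 was measured by TR-FRET competition; AC50 from Hill fits.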
HPGD block = inhibitors of human 15-hydroxyprostaglandin dehydrogenase (HPGD). P15428. purified HPGD, NADH fluorescence kinetic, PGE2 substrate. Potency, µM, without a hit: at the top dose activity change, negative = inhibition, actives largely listed as inhibitors. 4.3% of 150,000 active. AID 894
Target sequence (P15428 whole entry, looked up): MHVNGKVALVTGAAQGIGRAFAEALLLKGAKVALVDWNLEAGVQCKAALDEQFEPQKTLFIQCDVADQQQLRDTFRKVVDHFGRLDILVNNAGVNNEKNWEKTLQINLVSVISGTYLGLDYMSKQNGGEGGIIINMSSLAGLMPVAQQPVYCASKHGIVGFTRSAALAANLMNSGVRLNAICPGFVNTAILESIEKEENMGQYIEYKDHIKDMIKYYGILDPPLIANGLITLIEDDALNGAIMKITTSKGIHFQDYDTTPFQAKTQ
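20 nM HPGD preincubated 15 min at room temperature with compound in 50 mM Tris-HCl pH 8, 0.01% Tween 20. Started with 1 mM NAD+ and 30 uM prostaglandin E2; NADH fluorescence (360/450 nm) read 5 times over 30-s intervals, last minus first.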
Lamin A splicing = modulators of lamin A splicing; HeLa LMNA splicing GFP/RFP minigene ratio, 48 h; 0.01% of 200,000 active; Potency, µM (highest dose often 46.1 µM), for inactives: at the top dose ratio change, negative = inhibition, most hits filed as inhibitors; active = well fitted inhibition curve with a large enough effect in the signal ratio, with a control signal flat, not every such curve was filed as active; inconclusive = small, poorly fitted or top-dose-only effect, or effect the other way, or a change in a side signal; the % refers to the signal ratio
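S3 HeLa stable clones carrying a lamin A-EGFP splicing minigene plus DsRed2 were seeded at 600 cells/well in Opti-MEM with 2% FBS, pin-dosed and incubated 48 h at 37°C. Acumen cytometry (488 nm) gave the GFP/RFP total-intensity ratio.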
* hit, by the source's call; [ ] = remark or other dose. Hits are enriched below; roughly 9% of the tested compounds scored in any of these assays. Unless noted, calls follow the shape of the dose curve; as a rule, active = well fitted inhibition curve with a large enough effect (not every such curve was filed as active); inconclusive = small, poorly fitted or top-dose-only effect, or another doubt; inactive = no such curve, though single readings can be large or run the other way. Unless noted, % is scaled to controls: 0 for no effect and ±100 for the full control effect; potency is read from the fitted curve at half-maximal effect.

O=[N+]([O-])c1ccccc1/C=C/C=N/n1c(-c2ccccc2)n[nH]c1=S was read as ALDH1A1 block inconclusive, KinaseGlo FLuc 3.9%, IMPase Li inh 0.5%, HPGD block 7.08µM* and Lamin A splicing inconclusive.
`CC(=O)c1cccc(NC(=S)NC(=O)c2ccc(Cl)cc2)c1` gave ALDH1A1 block 25.1µM*, KinaseGlo FLuc 0.6%, IMPase Li inh 3.0%, HPGD block -20.6% and Lamin A splicing inconclusive.
For CC(C)=NNC(=O)c1c(O)c2ccccc2[nH]c1=O the results were ALDH1A1 block 12.6µM*.
For Cc1ccccc1CNC(=O)c1ccccc1C the results were ALDH1A1 block 0.5%, KinaseGlo FLuc -5.9%, IMPase Li inh 9.5%[38.3 µM], HPGD block inconclusive and Lamin A splicing 14.4%.
For O=C(Nc1ccc(F)c(F)c1)C(c1ccccc1)N1Cc2ccccc2C1=O (stereo not given) the results were Lamin A splicing -18.4%[46 µM].
For Cc1ccc(Nc2nc(CSc3nnnn3-c3ccccc3)cs2)cc1 the results were ALDH1A1 block 8.91µM*, KinaseGlo FLuc -1.4%, IMPase Li inh 3.6%[38.3 µM], HPGD block -13.1% and Lamin A splicing inconclusive.
Screening C/C(=N\Nc1nc2c(s1)CCCC2)c1ccccc1 returned ALDH1A1 block 25.1µM*, KinaseGlo FLuc -5.3%, IMPase Li inh 35.6%[38.3 µM], HPGD block -30.1% and Lamin A splicing -20.3%.
Screening CCOC(=O)c1sc(NC(=O)c2ccco2)nc1-c1ccccc1 returned ALDH1A1 block -2.0%, KinaseGlo FLuc -4.1%, IMPase Li inh -28.6%[38.3 µM], HPGD block -12.2% and Lamin A splicing -8.8%.
Screening COc1ccc(Oc2ncc3nc(-c4cccc(C#N)c4)c(=O)n(C)c3n2)cc1 returned ALDH1A1 block 1.2%, IMPase Li inh 25.0% and Lamin A splicing 4.1%.
Screening Cc1ccc(S(=O)(=O)N(C)C)cc1NC(=S)NNC(=O)C(N)=O returned ALDH1A1 block -0.6%, KinaseGlo FLuc -3.1%, IMPase Li inh 15.4% and Lamin A splicing -16.2%[46 µM].
COc1cc(O)c(C(=O)O)c(O)c1 was read as ALDH1A1 block -1.0%, KinaseGlo FLuc -1.6%, IMPase Li inh -0.8%, HPGD block -9.3% and Lamin A splicing -4.5%.
For CCCCC1(C)OC(=O)C(=Cc2ccc(N(CC)CC)cc2)C(=O)O1 (stereo not given) the results were ALDH1A1 block 0.398µM*, KinaseGlo FLuc -7.6%, IMPase Li inh -7.7%[38.3 µM], HPGD block 20µM* and Lamin A splicing 2.2%.
Screening O=C(NCc1ccco1)C1CCN(c2nc3ccccc3n2Cc2ccccc2F)CC1 returned ALDH1A1 block 28.2µM*, KinaseGlo FLuc 0.7%, IMPase Li inh 10.0%[38.3 µM], HPGD block -15.2% and Lamin A splicing 17.6%.
`c1ccc2c(CSCc3cccc4ccccc34)cccc2c1` gave ALDH1A1 block 6.6%[13.5 µM], KinaseGlo FLuc 0.8%[7.66 µM], IMPase Li inh 14.9% and HPGD block -5.6%.
CO[C@@H](CCOCc1ccccc1)C[C@H]1O[C@H](C(=O)OC(C)C)C=C[C@@H]1C was read as ALDH1A1 block -2.5%, KinaseGlo FLuc -2.8%, IMPase Li inh 13.7% and HPGD block -9.8%.
CCOC(=O)c1c(-c2ccc(C)s2)csc1N was read as ALDH1A1 block 3.16µM*, KinaseGlo FLuc -1.0% and IMPase Li inh -6.1%.
`O=C(NC(=S)Nc1ccc(N2CCOCC2)cc1)c1ccc2c(c1)OCCO2` gave ALDH1A1 block 20µM*, KinaseGlo FLuc -1.0%, IMPase Li inh 1.7%, HPGD block inconclusive and Lamin A splicing inconclusive.
`O=C(CSc1nncc2ccccc12)N1CCOCC1` gave ALDH1A1 block inconclusive, KinaseGlo FLuc -3.0%, IMPase Li inh -9.1%[38.3 µM], HPGD block 28.2µM* and Lamin A splicing -4.1%.
Screening O=C(NC(=S)Nn1cnnc1)c1ccccc1Cl returned ALDH1A1 block 10µM*, KinaseGlo FLuc -2.7% and IMPase Li inh -4.4%.
`Cc1ccccc1C(=O)NNC(=O)c1ccc(Br)cc1` gave ALDH1A1 block -2.3%, KinaseGlo FLuc -2.6% and IMPase Li inh 15.9%.
`CC(=O)Oc1cccc(N2C(=O)c3ccc(C(=O)Nc4c[nH]c(=O)[nH]c4=O)cc3C2=O)c1` gave ALDH1A1 block -4.3%, KinaseGlo FLuc -0.8%, IMPase Li inh 3.3% and Lamin A splicing inconclusive.
For CNc1ccc(/C=C2\COc3ccccc3C2=O)cc1[N+](=O)[O-] the results were ALDH1A1 block 14.0%, KinaseGlo FLuc -2.7%, IMPase Li inh 27.0%[38.3 µM], HPGD block 1.58µM* and Lamin A splicing 13.0%.
`CCOc1ccc(CCNC(=O)c2cnc3c(-c4ccc(F)cc4)c(C)nn3c2C)cc1` gave Lamin A splicing 7.8%[46 µM].
For CCN(CC)S(=O)(=O)c1cccc2cc(C(=O)O)c(O)cc12 the results were ALDH1A1 block -9.1%, KinaseGlo FLuc -1.8%, IMPase Li inh inconclusive, HPGD block -4.2% and Lamin A splicing -0.3%.
CCN(c1ccccc1)S(=O)(=O)c1c(-c2ccc(C)cc2)csc1C(=O)OC was read as Lamin A splicing -19.8%[46 µM].
`CC(=O)NC(=S)NNC(=O)COc1ccc(Br)cc1` gave ALDH1A1 block 17.8µM*, KinaseGlo FLuc 0.6%, IMPase Li inh -0.2% and Lamin A splicing 19.2%[46 µM].
For Cc1cc(C(=O)c2ccccc2)c(NC(=O)CCl)s1 the results were ALDH1A1 block 2.51µM*, KinaseGlo FLuc 0.9%, IMPase Li inh 3.9%, HPGD block inconclusive and Lamin A splicing inconclusive.
O=C1OCC(c2ccccc2)=C1c1ccc(S(=O)(=O)N2CCOCC2)s1 was read as ALDH1A1 block 20µM*, KinaseGlo FLuc -9.7%, IMPase Li inh -6.0%[38.3 µM], HPGD block inconclusive and Lamin A splicing 8.6%.
CCNC(=O)c1ccc2nc(CCc3ccccc3)oc2c1 was read as Lamin A splicing 0.0%[46 µM].
Screening O=C1C2C3C=CC(C2C(=O)N1CCCO)C1C2C(=O)N(CCCO)C(=O)C2C31 (stereo not given) returned ALDH1A1 block 4.47µM*, KinaseGlo FLuc 1.2%, IMPase Li inh -8.3%[38.3 µM], HPGD block -11.6% and Lamin A splicing 13.9%.
For O=C(Oc1ccccc1)N1CCC2(CCCN(c3ncccn3)C2)CC1 the results were ALDH1A1 block -3.9%, KinaseGlo FLuc -1.2%, IMPase Li inh -7.3% and HPGD block inconclusive.
`O=C(CCSc1ccc(Cl)cc1)NC1CCCCC1` gave ALDH1A1 block 10.6%, KinaseGlo FLuc 1.7%, IMPase Li inh -19.7%[38.3 µM], HPGD block 4.47µM* and Lamin A splicing 25.0%.
For COc1cc2c(cc1NC(=O)c1ccc(C(C)(C)C)cc1)CCCC2 the results were ALDH1A1 block inconclusive, KinaseGlo FLuc -7.4%, IMPase Li inh 11.4%[38.3 µM], HPGD block inconclusive and Lamin A splicing inconclusive.
COc1cnn(-c2cc(Oc3ccc(C)cc3)ncn2)c(=O)c1Cl was read as ALDH1A1 block 12.6µM*, KinaseGlo FLuc -6.6%, IMPase Li inh 26.3%[38.3 µM], HPGD block -6.4% and Lamin A splicing 0.1%.

Screening data: PubChem, National Center for Advancing Translational Sciences (NCATS)
